In the library only some 7% were active in any assay of this set; here they are far more common.
JMJD2A Tudor inh: qHTS Assay for Inhibitors of JMJD2A-Tudor Domain | actives 4.4% (n = 390,000) | AlphaScreen JMJD2A-Tudor / H3K4me3 peptide binding | Potency, µM (series often up to 114 µM), without a hit: at the top dose activity change, negative = inhibition, usual class: inhibitors | AID 504339, 2011; also: potency is read from the fitted curve at half-maximal effect; % is scaled to controls: 0 for no effect and ±100 for the full control effect; nearly all actives have a fitted effect of over 50% in size
PLK1 PBD inh: qHTS for Inhibitors of PLK1-PDB (polo-like kinase 1 - polo-box domain): Primary Screen. actives 2.8% (n = 360,000). AID 720504, 2013. Plk1 PBD binding of FITC phosphopeptide, fluorescence polarization. Serine/threonine-protein kinase PLK1 (Homo sapiens), P53350. Potency, µM, for the others: max response, negative = inhibition, most hits filed as inhibitors; also: potency is read from the fitted curve at half-maximal effect; series mostly up to about 57 µM; % is scaled to controls: 0 for no effect and ±100 for the full control effect; nearly all actives have a fitted effect of over 65% in size
BAZ2B block: qHTS Assay for Inhibitors of BAZ2B. AlphaScreen BAZ2B-H3K14Ac peptide displacement. Potency, µM (top dose mostly 114 µM), for inactives: top-dose activity change, negative = inhibition, hits mostly inhibitors. Bromodomain adjacent to zinc finger domain protein 2B (Homo sapiens), Q9UIF8. actives 4.4% (n = 360,000); also: potency is read from the fitted curve at half-maximal effect; % is scaled to controls: 0 for no effect and ±100 for the full control effect; nearly all actives have a fitted effect of over 60% in size
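AlphaScreen luminescence quantifies BAZ2B engagement of H3K14Ac peptide; the protein and biotinylated peptide are both at 50 nM final, buffer PBS pH 7.4 with 0.01% Tween-20, all steps at room temperature.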
GCN5L2 inh: qHTS Assay for Inhibitors of GCN5L2; Histone acetyltransferase KAT2A (Homo sapiens), Q92830; actives 0.21% (n = 390,000); GCN5L2 HAT assay, ThioGlo1 CoA-SH fluorescence; Potency, µM (doses to about 58.9 µM), for inactives: at the highest dose activity change, negative = inhibition, actives largely listed as inhibitors; also: potency is read from the fitted curve at half-maximal effect; % is scaled to controls: 0 for no effect and ±100 for the full control effect
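qHTS, 1536-well. 20nM enzyme, pH 7.5 HEPES/EDTA/Tween-20 buffer; 15 min compound preinc., RT. Start: 75uM H3(1-25), 70uM AcCoA, 50uM ThioGlo1. Read Ex340/Em540 at t=0 (autofluorescence flag) and t=20 min.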
HP1b binding inh: HTS for Inhibitors of HP1-beta Chromodomain Interactions with Methylated Histone Tails; actives 0.56% (n = 390,000); AlphaScreen HP1-beta / biotin-H3K9me3 peptide binding; Chromobox protein homolog 1 (Homo sapiens), P83916; Potency, µM (doses to about 114 µM), inactives show at the top dose activity change, negative = inhibition, actives largely listed as inhibitors; AID 540317, 2011; also: potency is read from the fitted curve at half-maximal effect; nearly all actives have a fitted effect of over 70% in size
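HP1-beta protein (50 nM final) preincubated 30 min at room temperature with biotinylated H3(1-18)K9me3 peptide (50 nM) in PBS pH 7.4, 0.01% Tween-20, then compound added for 30 min. AlphaScreen streptavidin donor/nickel chelate acceptor beads (10 ug/mL final), 30 min dark, luminescence read.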
PI5P4K alpha inh: qHTS for Inhibitors of phosphatidylinositol 5-phosphate 4-kinase (PI5P4K); Phosphatidylinositol 5-phosphate 4-kinase type-2 alpha (Homo sapiens), P48426; PI5P4Kalpha enzyme, ADP-Glo luminescence, 60 min; stronger effect = lower value; max response, %; actives 1.2% (n = 330,000); active = max response of -50% or lower; inconclusive = between -30% and -50%; inactive = -30% or higher; also: value at the top dose of about 77 µM; % is scaled to controls: 0 for no effect and ±100 for the full control effect
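Quantitative HTS of the MLSMR library against PI5P4Kalpha with substrate. ATP added last at 5 microM final; room temperature, 60 minutes. Remaining ATP depleted, ADP converted and read as luminescence.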
The depositor's hits bear a star; ? = inconclusive; nt = not tested or not shown; [ ] = remark or other dose. Unless noted, calls follow the shape of the dose curve; as a rule, active = well fitted curve in the direction sought with a large enough effect; inconclusive = small, poorly fitted or top-dose-only effect, or another doubt; inactive = no such curve, though single readings can be large; an effect the other way counts as inactive or inconclusive.

SMILES	JMJD2A Tudor inh	PLK1 PBD inh	BAZ2B block	GCN5L2 inh	HP1b binding inh	PI5P4K alpha inh
CC1=NN(C(=O)c2c(Br)c(C)nn2C)C(O)(C(F)(F)F)C1 (centres undefined)	-2.8%	1.3%	-18.8%	20.2%	26.6%	-2.0
c1ccc(C2=Nn3c(Cn4nnc5ccccc54)nnc3SC2)cc1	-6.6%	3.2%	-5.3%	-5.8%	27.4%	3.8
Cn1c(=O)c2[nH]c(CN3CCCCC3)nc2n(C)c1=O	3.98µM*	2.5%	nt	nt	?	6.9
Cc1ccc(S(=O)(=O)NCc2nc(-c3cccc(C)c3)no2)cc1	-1.4%	nt	-2.4%	-10.4%	34.9%	nt
COC(=O)C[C@H]1CC[C@H](NC(=O)Nc2ccccc2F)[C@@H](CO)O1	nt	-11.7%	nt	nt	nt	-4.7
CNS(=O)(=O)c1cccc(C(=O)OCC(=O)c2ccc(S(=O)(=O)N3CCCCC3)cc2)c1	-13.6%	-5.8%	-34.5%	-7.7%	41.5%	-55.6*
CC(Sc1nnc(-c2ccco2)n1N)C(=O)NC1CCCCC1C (centres undefined)	-13.7%	-4.0%	-1.0%	-0.2%	30.4%	8.0
Nc1cccc(S(=O)(=O)N2CCN(S(=O)(=O)c3ccc4c(c3)OCCO4)CC2)c1	-2.0%	nt	nt	nt	nt	nt
CC(Sc1nc2ccccc2c(=O)n1CC1CCCO1)C(=O)N(C)c1ccccc1 (centres undefined)	-15.8%	-9.8%	8.4%	-4.0%	22.8%	-8.2
COCCCNC(=S)NNC(=O)c1csc(C)n1	-31.9%	4.4%	79.4µM*	0.4%	63.8%	1.8
CC(=O)/C(=N/Nc1ccc([N+](=O)[O-])cc1)N1CCCc2ccccc21	?	-0.8%	?	-10.1%	?	13.8
CCc1ccc(NC(=O)C2CCN(S(=O)(=O)c3c(C)noc3/C=C\c3ccc(OC)cc3)CC2)cc1	-3.7%	nt	nt	-4.8%	27.9%	nt
CN(C)CCOC1c2ccccc2CCc2ccc3ccccc3c21 (centres undefined)	31.6µM*	-3.9%	nt	nt	?	-3.4
CCOC(=O)C1=C(C)N(C)C(=O)C1CC(=O)O (centres undefined)	56.2µM*	?	-3.1%	-9.3%	-57.5%	nt
O=C(C[C@@H]1C[C@H]2c3cc(NC(=O)C4CCC4)ccc3O[C@H]2[C@@H](CO)O1)NCc1ccc(-c2ccccc2)cc1	nt	5.4%	nt	nt	nt	1.2
O=C1C2C3C=CC(C3)C2C(=O)N1c1cccc2cccnc12 (centres undefined)	-29.6%	-9.1%	6.6%	1.3%	24.1%	-23.2
CCc1nnc(NS(=O)(=O)c2ccc(N=Cc3c(C)[nH]n(-c4ccc(C)c(C)c4)c3=O)cc2)s1	-31.0%	?	50.1µM*	-1.9%	-8.4%	-1.3
COCC(=O)N1CCC(Oc2ccc(C(=O)N3CCN(C)C[C@@H]3C(C)C)cc2)CC1	-6.2%	-0.6%	-1.5%	-1.0%	34.0%	3.3
Cc1ccc(C2CC2c2n[nH]c(=S)n2-c2cccc(C)c2)cc1 (centres undefined)	-27.1%[11.4 µM]	23.8µM*	-30.6%	-7.3%	-19.1%	8.8
CCCCn1c(N)c(N(CCOC)C(=O)c2ccc3c(c2)C(=O)N(c2cc(C)ccc2C)C3=O)c(=O)[nH]c1=O	-14.5%	-3.4%	-17.8%	-3.3%	12.5%	-4.7
COCCN1C(=O)N[C@@H](c2ccc(Br)cc2)C(C(=O)OC)=C1C	nt	nt	-0.5%	-0.5%	nt	nt
S=c1[nH]nc(CSc2nc3ccccc3s2)n1Cc1ccccc1	?	-23.8%	-2.5%	?	31.5%	-7.1
C/C(=N/Nc1ccc(C(=O)O)cc1)c1ccc(O)c(O)c1O	10µM*	-18.6%	-33.4%	0.9%	6.6%	3.3
C/C(=N\NC(=O)c1cc(C)nc2ccccc12)c1ccco1	-16.5%	-2.1%	-28.8%	-1.5%	27.3%	3.3
Cc1[nH]c(=O)nc(SCc2cccc(Cl)c2)c1C#N	-14.0%	-27.6%	-1.1%	-8.5%	19.4%	-21.7
SMILES	JMJD2A Tudor inh	PLK1 PBD inh	BAZ2B block	GCN5L2 inh	HP1b binding inh	PI5P4K alpha inh
Cc1ccc2c(=O)cc(C(=O)N(Cc3ccc(N(C)C)cc3)C3CCS(=O)(=O)C3)oc2c1 (centres undefined)	-29.9%	nt	?	-5.6%	27.2%	nt
COc1cc(/C=C(\C#N)C(=O)Nc2ccccn2)ccc1O	-18.3%	19.0%	-12.6%	-3.3%	44.8%	-52.0*
O=c1cc(CO)oc(C(Nc2ccccn2)c2ccc(C(F)(F)F)cc2)c1O (centres undefined)	-17.1%	?	-7.3%	6.6%	-16.9%	-9.3
COc1ccccc1N1CCN(C(CNC(=O)C(=O)NCCc2ccccc2)c2cccnc2)CC1 (centres undefined)	11.2µM*	nt	39.8µM*	0.9%	20µM*	nt
Cc1n[nH]c(=S)n1/N=C/c1ccc(OCc2ccc(Cl)cc2)cc1	-20.8%	-10.9%	2.6%	-28.1%	31.7%	-55.2*
C#CCOCCOCCOCCNc1nc(N2CCN(C(=O)CCCCCCCCCCNC(=O)Cn3cc(CCCCCN)nn3)CC2)nc(N2CCN(C(=O)CCCCCCCCCCNC(=O)[C@@H]([C@H](C)O)n3cc(C)nn3)CC2)n1	79.4µM*	-9.7%	?	-0.3%	?	?
Cc1cc2c(s1)c1cnn(Cc3ccc(F)cc3)c(=O)c1n2C	-27.4%	nt	nt	nt	nt	nt
C#CCOCCOCCOCCNc1nc(N2CCN(C(=O)CCCCCCCCCCNC(=O)[C@H](CCCN=C(N)N)n3cc(C[C@@H](C)CC)nn3)CC2)nc(N2CCN(C(=O)CCCCCCCCCCNC(=O)[C@@H]([C@H](C)CC)n3cc(CCCCCN)nn3)CC2)n1	nt	nt	56.2µM*	-5.2%	nt	nt
Cn1c(SCc2cccc(F)c2)nnc1-c1ccccn1	79.4µM*	-9.1%	70.8µM*	-5.6%	18.5%	-0.5
Cn1c(=O)c(C(=O)COC(=O)c2cc(-c3ccco3)nc3ccccc23)c(N)n(Cc2ccccc2)c1=O	nt	nt	44.7µM*	?	nt	nt
CCOC(=O)c1cnc(SCCc2ccccc2)nc1N	66.2%	-8.1%	50.8%	1.2%	70.7%	nt
O=C(c1ccc2n[nH]nc2c1)N1CCN(c2ccc(C(F)(F)F)cn2)CC1	-2.7%	2.6%	-1.9%	2.6%	63.5%	1.3
OCCNc1c2ccccc2nc2c(F)c(F)c(F)c(F)c12	-9.1%	-9.4%	-6.4%	1.0%	16.8%	-10.7
COc1cc(CNc2ccc3[nH]c(=O)[nH]c3c2)cc(Br)c1OCC(=O)NC(C)(C)C	56.2µM*	-0.8%	39.8µM*	-8.1%	-35.7%	nt
O=C(NCCCN1CCOCC1)c1cc(-c2ccco2)nc2ccccc12	50.1µM*	?	nt	-28.3%	-6.2%	?
Cc1ccc(CNC(=O)c2ccc(N3CCc4ccccc43)c([N+](=O)[O-])c2)cc1	8.91µM*	-6.5%	10µM*	-2.3%	31.6µM*	0.5
COC(=O)CCN(c1ccccc1)S(=O)(=O)c1cc(-c2cc(C)no2)ccc1OC	-6.9%	-8.3%	-19.6%	-14.5%	39.1%	0.7
Cc1cc(N/N=C/c2ccc(O)cc2)c2cccc(C)c2n1	?	1.1%	39.8µM*	-15.3%	?	-15.4
CN1CCC(N2CCN(C3CN(Cc4cn(Cc5ccc(C(F)(F)F)cc5)nn4)S(=O)(=O)C3)CC2)CC1 (centres undefined)	nt	-3.9%	nt	nt	nt	4.7

Compound activity: PubChem, National Center for Advancing Translational Sciences (NCATS)
